# From PubChem BioAssay (NCI)
# Where “and” joins values, the source holds several entries; their conditions need not be identical. Equal entries are not always repeated. About 79,000 compounds went through this panel and 15% of them were active in at least one assay; those are over-represented in the sample as a whole. Calls of active or inactive are those of the source. No stated cut-off is given here; in the data, active means growth inhibition above about 70%; inactive means the rest.
# Experiment: NCI Yeast Anticancer Drug Screen. Data for the rad50 strain (AID 155);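 further: 0% = growth of vehicle-only cultures of the same strain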
# Conditions: S. cerevisiae rad50 strain growth inhibition; at 5.0 µM (retest, dose inferred, filed as 0.5); active compounds read high
# Outline: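 Readout: growth inhibition relative to vehicle-treated cultures. Compound exposure was carried out in a genetically defined yeast strain deficient in DNA damage repair.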
row,SMILES,growth inhibition
1,c1ccc(NC2=NCCN2)nc1,-4% (inactive)
2,C[CH2][Sn]([CH2]C)([CH2]C)[O]C(=O)CO,9% (inactive)
3,CC12CCC(O)CC1CCC1C2CCC2(C)C1CC1CC(=O)OC12 (centres undefined),82% (active)
4,Nc1ccc(N=Nc2ccccc2)cc1,1% (inactive)
5,C[n+]1c(/C=C/c2ccc(O)c3ncccc23)[se]c2ccccc21,22% (inactive)
6,COC(=O)C1=C(C)N2CCSC2(C)C(C(=O)OC)C1c1cccc(Cl)c1 (centres undefined),-21% (inactive)
7,O=[N+]([O-])/C=C/c1ccccc1,94% (active)
8,CC12CCC(O)CC1CCC1C2CCC2(C)C(C(=O)CC(O)C(F)(F)F)CCC12 (centres undefined),4% (inactive)
9,CC(C)NCC(O)c1ccc(O)c(O)c1.[Pt].c1ccc([PH+](c2ccccc2)c2ccccc2)cc1.c1ccc([PH+](c2ccccc2)c2ccccc2)cc1,-7% (inactive)
10,CCOC(=O)/C(=C\c1ccc(C(=O)OC)cc1)[Se]c1ccccc1,13% (inactive)
11,CC/C(=C/c1ccc2c(c1)OCO2)[N+](=O)[O-],89% (active)
12,CCOC(=O)C1=C(C)NC(=O)NC1c1ccc(N(CCCl)CCCl)cc1Cl (centres undefined),6% (inactive)
13,S=C(S)N1CCOCC1,62% (inactive)
14,CCOC(=O)c1ccccc1N,6% (inactive)
15,C[n+]1c(/C=C/c2ccc(O)c(O)c2)[se]c2ccccc21,12% (inactive)
16,CS(=O)(=O)[O-].CS(=O)(=O)[O-].NC1CCCCC1N.[Pt+4] (centres undefined),99% (active)
17,COc1ccc2c(c1O)-c1cccc3c1[C@@H](C2)N(CCCl)CC3,30% (inactive)
18,COC(=O)CC1(C(=O)O)CC2(Cl)C(Cl)=C(Cl)C1(Cl)C2(Cl)Cl (centres undefined),4% (inactive)
19,CCCCN(C)CC(C(C)=O)C(c1ccccc1)c1c(O)c2ccccc2oc1=O (centres undefined),32% (inactive)
20,O=[n+]1c2ccccc2n([O-])c2ccccc21.[Cl][Ni][Cl],96% (active)

row,SMILES,growth inhibition
1,COc1ccc(C(Cc2ccc(Cl)c(Cl)c2)NCCO)cc1 (centres undefined),-16% (inactive)
2,O=C(N/N=C/c1cc(Cl)cc(Cl)c1[O-])c1ccccc1O.O=C(N/N=C/c1cc(Cl)cc(Cl)c1[O-])c1ccccc1O.[Zn+2],93% (active)
3,Oc1ccc(Cl)cc1Sc1cc(Cl)ccc1O,99% (active) and 98% (active) and 90% (active)
4,O=S(=O)([O-])[O-].[OH3+].[OH3+].[OH3+].[Ru+2].c1ccccc1,-39% (inactive)
5,CCCCCC(Cn1ccnc1)c1ccc(Cl)cc1Cl (centres undefined),72% (active)
6,CC1=C(CO)C(=O)OC(C(C)C2CCC3C4CC5OC56C(O)C(N5CC5)=CC(=O)C6(C)C4CCC23C)C1 (centres undefined),-7% (inactive)
7,CCCC[CH2][Sn]([CH2]CCCC)[CH2]CCCC.CCCC[CH2][Sn]([CH2]CCCC)[CH2]CCCC,78% (active)
8,CCC[CH2][Sn]1([CH2]CCC)[O]C(=O)C(C(C)C)N=Cc2ccccc2[O]1 (centres undefined),15% (inactive)
9,Oc1c(Cl)cc(-c2cc(Cl)c(O)c(Cl)c2)cc1Cl,95% (active)
10,CC(=O)Nc1ccc(/C=N/N=C(/N)N[N+](=O)[O-])cc1,-7% (inactive)
11,CC(Br)c1ccccc1 (centres undefined),1% (inactive)
12,C[Si]1(C)CCCCC2(C1)C(=O)NC(=O)NC2=O,0% (inactive)
13,CCCCCCCCCCCCCCCc1cccc(O)c1O,-2% (inactive)
14,CC1(C)OC2OC3C(CN(CCCl)Cc4ccccc4)OC(c4ccccc4)OC3C2O1 (centres undefined),5% (inactive)
15,FC(F)(F)c1nc2ccc(SSc3ccc4nc(C(F)(F)F)[nH]c4c3)cc2[nH]1,-8% (inactive)
16,O=[N+]([O-])c1csc([N+](=O)[O-])c1,99% (active)
17,CCc1cc2c(cc1-c1csc(C/C(N)=N/O)n1)C(C)(C)CCC2(C)C,55% (inactive)
18,CCCCCCCC[N+](CCCC)(CCCC)CCCC (tested in a mixture with another compound),99% (active)
19,CCC[CH2][Sn]([CH2]CCC)([S]C#N)[S]C#N,95% (active)
